In PubChem BioAssay (EPA / NIEHS) one finds outcome and AC50 data, which are given here for 6 compounds.

Results filed as inconclusive are left out. Active and inactive are the calls of the source. How the source made its calls: active means hit-call score of the fitted dose curve at least 0.9, where 1 is the maximum; inconclusive means response in the unintended direction; inactive means score below 0.9.

zebrafish Thyroid Hormone Receptor alpha (TRa), thraa (gene 30670), sequence (Q98867 whole entry, looked up, the tested form may be a part): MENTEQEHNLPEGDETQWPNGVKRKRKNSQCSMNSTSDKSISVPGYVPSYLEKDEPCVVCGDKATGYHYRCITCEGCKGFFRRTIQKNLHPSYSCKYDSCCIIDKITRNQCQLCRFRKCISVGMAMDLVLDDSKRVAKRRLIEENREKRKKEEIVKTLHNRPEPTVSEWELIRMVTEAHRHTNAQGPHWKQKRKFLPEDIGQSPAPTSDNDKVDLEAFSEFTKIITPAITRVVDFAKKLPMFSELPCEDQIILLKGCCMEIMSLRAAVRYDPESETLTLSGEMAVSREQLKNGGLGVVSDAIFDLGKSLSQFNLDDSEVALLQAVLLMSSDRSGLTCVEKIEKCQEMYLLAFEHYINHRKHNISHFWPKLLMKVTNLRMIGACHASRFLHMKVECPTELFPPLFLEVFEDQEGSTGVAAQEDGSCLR
Estrogen receptor beta (Homo sapiens), sequence (Q92731 whole entry, looked up, the tested form may be a part): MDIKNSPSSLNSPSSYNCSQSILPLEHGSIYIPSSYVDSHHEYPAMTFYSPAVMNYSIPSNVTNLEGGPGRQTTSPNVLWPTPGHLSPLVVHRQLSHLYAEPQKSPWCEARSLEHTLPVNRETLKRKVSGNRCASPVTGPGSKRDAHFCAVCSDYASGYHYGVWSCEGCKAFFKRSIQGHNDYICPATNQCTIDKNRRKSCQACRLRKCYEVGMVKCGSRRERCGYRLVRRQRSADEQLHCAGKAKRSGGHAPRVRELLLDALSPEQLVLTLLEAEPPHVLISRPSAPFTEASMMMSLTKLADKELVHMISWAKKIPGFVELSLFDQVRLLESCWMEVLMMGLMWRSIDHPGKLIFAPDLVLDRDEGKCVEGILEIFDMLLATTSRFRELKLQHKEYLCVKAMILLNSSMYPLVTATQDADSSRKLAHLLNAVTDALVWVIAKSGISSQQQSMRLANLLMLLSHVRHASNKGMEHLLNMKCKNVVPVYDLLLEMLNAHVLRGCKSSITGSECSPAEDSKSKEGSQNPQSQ
frog Thyroid hormone Receptor alpha (TRa), thra-a (gene 397942), sequence (P15204 whole entry, looked up, the tested form may be a part): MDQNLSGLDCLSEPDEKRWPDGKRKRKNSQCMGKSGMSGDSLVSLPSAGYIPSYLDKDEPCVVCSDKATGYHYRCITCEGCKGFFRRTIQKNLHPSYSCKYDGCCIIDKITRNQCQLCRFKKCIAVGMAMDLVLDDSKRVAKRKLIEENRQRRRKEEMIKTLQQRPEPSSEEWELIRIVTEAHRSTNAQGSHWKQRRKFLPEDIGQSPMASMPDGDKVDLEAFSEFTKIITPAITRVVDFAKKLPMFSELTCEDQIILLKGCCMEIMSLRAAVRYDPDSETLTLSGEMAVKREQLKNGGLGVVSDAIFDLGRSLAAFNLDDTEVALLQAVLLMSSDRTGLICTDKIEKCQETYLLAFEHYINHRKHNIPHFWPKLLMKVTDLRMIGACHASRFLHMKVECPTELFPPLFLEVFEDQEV

The target of the first experiment is Estrogen receptor beta (Homo sapiens) (UniProt Q92731). Nature of the experiment: ATG_hERb_XSP1: Attagene TRANS-FACTORIAL Multi-Species (XSP1) HepG2 Assay for human Estrogen Receptor (ESR2) (AID 2283788). The method in brief:
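Read-out: reporter mRNA induction by RT-PCR, HpaI digestion and capillary electrophoresis fluorescence, fitted in positive direction relative to DMSO baseline. Human liver HepG2 cells expressing ERβ-Gal4 fusion, dosed 24 h, medium containing 3 nM 6-alpha-fluorotestosterone.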
As to `C[C@]12CCC(=O)C[C@@H]1CC[C@@H]1[C@@H]2CC[C@]2(C)[C@@H](O)CC[C@@H]12`, the call was inactive.
As to `CC12CC1(C)C(=O)N(c1cc(Cl)cc(Cl)c1)C2=O` (centres undefined), the compound was classed as inactive.
Take `CC(C)(C)CC(C)(C)c1ccc(O)cc1`: the AC50 is 2.74 µM (active).

Test system in another experiment: not listed separately
Nature of the experiment: ATG_M_06_XSP1: Attagene TRANS-FACTORIAL Multi-Species (XSP1) HepG2 Assay for M06 Transcription Factor (Internal Marker) (AID 2283790). An outline of the steps: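 Transfected HepG2 multi-reporter system treated 24 h in the presence of 3 nM 6-alpha-fluorotestosterone. The M06 internal marker transcript was quantified by RT-PCR with capillary electrophoresis as a background control, and gain of signal was scored versus DMSO.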
`CC(C)(C)c1cc(O)ccc1O`: the call was inactive.
Turning to `O=C1C2(Cl)C3(Cl)C4(Cl)C(Cl)(Cl)C5(Cl)C3(Cl)C1(Cl)C5(Cl)C24Cl` (centres undefined), the result was inactive.
On the same count and under the same terms, for `CC12CC1(C)C(=O)N(c1cc(Cl)cc(Cl)c1)C2=O` (centres undefined) the value was “inactive”; for `CC1(C)CCC(Cc2ccc(Cl)cc2)C1(O)Cn1cncn1` (centres undefined), “inactive”.
In the case of `CC(C)(C)CC(C)(C)c1ccc(O)cc1`, the outcome was inactive.

Test system in the next experiment: not listed separately
As to the kind of experiment: ATG_M_61_XSP1: Attagene TRANS-FACTORIAL Multi-Species (XSP1) HepG2 Assay for M61 Transcription Factor (Internal Marker) (AID 2283797). An outline of the steps: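 HepG2 cells transiently transfected with multiplexed GAL4-driven reporter units, dosed 24 h with 3 nM 6-alpha-fluorotestosterone present. Reporter mRNA quantified by RT-PCR, 6-FAM labelling, HpaI digestion and capillary electrophoresis; internal-marker background control, gain of signal versus DMSO.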
As for `CC(C)(C)c1cc(O)ccc1O`, the result was inactive.
The same measure, in the same setting: for `O=C1C2(Cl)C3(Cl)C4(Cl)C(Cl)(Cl)C5(Cl)C3(Cl)C1(Cl)C5(Cl)C24Cl` (centres undefined) the value was “inactive”; for `CC12CC1(C)C(=O)N(c1cc(Cl)cc(Cl)c1)C2=O` (centres undefined), “inactive”.
Still for that read-out and setting: for `CC1(C)CCC(Cc2ccc(Cl)cc2)C1(O)Cn1cncn1` (centres undefined) the value was “inactive”; for `CC(C)(C)CC(C)(C)c1ccc(O)cc1`, “inactive”.

Test system in a further experiment: not listed separately
Nature of the experiment: ATG_M_32_XSP1: Attagene TRANS-FACTORIAL Multi-Species (XSP1) HepG2 Assay for M32 Transcription Factor (Internal Marker) (AID 2283799). An outline of the steps: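 HepG2 cells transiently transfected with multi-species TRANS reporter units, dosed 24 h with 3 nM 6-alpha-fluorotestosterone present. Internal-marker reporter mRNA quantified by RT-PCR and capillary electrophoresis; positive-direction fit versus DMSO.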
Take `C[C@]12CCC(=O)C[C@@H]1CC[C@@H]1[C@@H]2CC[C@]2(C)[C@@H](O)CC[C@@H]12`: the compound was classed as inactive.
Same read-out and setting: in the case of `CC1(C)CCC(Cc2ccc(Cl)cc2)C1(O)Cn1cncn1` (centres undefined) it was “inactive”; in that of `CC(C)(C)CC(C)(C)c1ccc(O)cc1`, “inactive”.

Another experiment has as its system zebrafish Peroxisome Proliferator-activated Receptor gamma (PPARg), gene 557037. As to the kind of experiment: ATG_zfPPARg_XSP1: Attagene TRANS-FACTORIAL Multi-Species (XSP1) HepG2 Assay for zebrafish Peroxisome Proliferator-activated Receptor gamma (PPARg) (AID 2283801). The method in brief:
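HepG2 cells transiently transfected with GAL4-UAS reporter units including a zebrafish PPARg–GAL4 chimera, dosed 24 h with 3 nM 6-alpha-fluorotestosterone present. Reporter mRNA quantified by RT-PCR, FAM labelling, HpaI digestion and capillary electrophoresis; induction versus DMSO.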
As to `CC(C)(C)c1cc(O)ccc1O`, the compound was called inactive.
For `CC1(C)CCC(Cc2ccc(Cl)cc2)C1(O)Cn1cncn1` (centres undefined), the result was inactive.
As for `CC(C)(C)CC(C)(C)c1ccc(O)cc1`, the result was inactive.

The target of a further experiment is mouse Peroxisome Proliferator-activated Receptor gamma (PPARg), Pparg (gene 19016) (UniProt P37238). Nature of the experiment: ATG_mPPARg_XSP1: Attagene TRANS-FACTORIAL Multi-Species (XSP1) HepG2 Assay for mouse Peroxisome Proliferator-activated Receptor gamma (PPARg) (AID 2283802). The method in brief: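 HepG2 cells transiently transfected with GAL4-UAS reporter units driven by mouse PPARg–GAL4 chimera; 3 nM 6-alpha-fluorotestosterone present. After 24 h dosing, reporter mRNA quantified by RT-PCR, fluorescent labelling and capillary electrophoresis; gain of signal versus DMSO.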
mouse Peroxisome Proliferator-activated Receptor gamma (PPARg), Pparg (gene 19016), sequence (P37238 whole entry, looked up, the tested form may be a part): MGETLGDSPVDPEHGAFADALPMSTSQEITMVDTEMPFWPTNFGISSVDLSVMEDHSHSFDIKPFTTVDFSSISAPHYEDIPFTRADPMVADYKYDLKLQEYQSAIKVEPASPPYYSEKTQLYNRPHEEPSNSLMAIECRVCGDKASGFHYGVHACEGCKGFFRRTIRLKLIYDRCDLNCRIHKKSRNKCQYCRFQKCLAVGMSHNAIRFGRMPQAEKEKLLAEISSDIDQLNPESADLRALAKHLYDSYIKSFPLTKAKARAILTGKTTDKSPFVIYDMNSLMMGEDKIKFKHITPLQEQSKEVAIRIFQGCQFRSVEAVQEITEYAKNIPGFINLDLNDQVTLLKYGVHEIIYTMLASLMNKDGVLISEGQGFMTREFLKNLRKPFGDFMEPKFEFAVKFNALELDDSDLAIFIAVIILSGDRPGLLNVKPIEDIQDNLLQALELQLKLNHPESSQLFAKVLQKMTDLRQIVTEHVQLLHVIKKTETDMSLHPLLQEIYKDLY
As for `CC(C)(C)c1cc(O)ccc1O`, the AC50 was 14.9 µM (active).
Still for that read-out and setting: in the case of `CC12CC1(C)C(=O)N(c1cc(Cl)cc(Cl)c1)C2=O` (centres undefined) it was 39.2 µM (active).
With `CC1(C)CCC(Cc2ccc(Cl)cc2)C1(O)Cn1cncn1` (centres undefined), the AC50 was 78.6 µM (active).

For the next experiment, the target named is Nuclear receptor subfamily 1 group I member 2 (Mus musculus) (UniProt O54915). Nature of the experiment: ATG_mPXR_XSP1: Attagene TRANS-FACTORIAL Multi-Species (XSP1) HepG2 Assay for mouse Pregnane X Receptor (PXR) (AID 2283803). The method in brief: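 Transiently transfected HepG2 cells expressing a receptor-Gal4 chimera drive a GAL4-UAS reporter; 3 nM 6-alpha-fluorotestosterone included. Reporter mRNA read 24 h post-dose by RT-PCR and capillary electrophoresis; gain of signal relative to DMSO.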
Nuclear receptor subfamily 1 group I member 2 (Mus musculus), sequence (O54915 whole entry, looked up, the tested form may be a part): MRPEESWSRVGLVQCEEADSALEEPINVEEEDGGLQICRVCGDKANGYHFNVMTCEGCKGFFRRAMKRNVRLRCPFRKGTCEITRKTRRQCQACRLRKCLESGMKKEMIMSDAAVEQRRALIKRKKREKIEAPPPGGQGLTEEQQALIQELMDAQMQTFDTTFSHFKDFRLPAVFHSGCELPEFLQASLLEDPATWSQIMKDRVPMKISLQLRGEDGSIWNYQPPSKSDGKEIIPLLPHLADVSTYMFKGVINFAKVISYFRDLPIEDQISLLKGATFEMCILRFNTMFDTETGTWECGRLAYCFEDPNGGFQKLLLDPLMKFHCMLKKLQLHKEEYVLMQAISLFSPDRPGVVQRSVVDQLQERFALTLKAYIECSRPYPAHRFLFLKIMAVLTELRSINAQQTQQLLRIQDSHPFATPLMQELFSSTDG
Turning to `CC12CC1(C)C(=O)N(c1cc(Cl)cc(Cl)c1)C2=O` (centres undefined), the AC50 was 19.7 µM (active).
On the same count and under the same terms, in the case of `CC1(C)CCC(Cc2ccc(Cl)cc2)C1(O)Cn1cncn1` (centres undefined) it was 2.24 µM (active).
On to `CC(C)(C)CC(C)(C)c1ccc(O)cc1`, for which the compound was called inactive.

The next experiment has as its target frog Thyroid hormone Receptor alpha (TRa), thra-a (gene 397942) (UniProt P15204). Nature of the experiment: ATG_frTRa_XSP1: Attagene TRANS-FACTORIAL Multi-Species (XSP1) HepG2 Assay for frog Thyroid hormone Receptor alpha (TRa) (AID 2283804). An outline of the steps:
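HepG2 cells transiently transfected with frog TRa-GAL4 chimeric reporter units, dosed 24 hr with 3 nM 6-alpha-fluorotestosterone present; reporter mRNA quantified by RT-PCR, fluorescent labelling and capillary electrophoresis, gain of signal versus DMSO.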
As for `CC(C)(C)c1cc(O)ccc1O`, the compound was called inactive.
The same measure, in the same setting: in the case of `O=C1C2(Cl)C3(Cl)C4(Cl)C(Cl)(Cl)C5(Cl)C3(Cl)C1(Cl)C5(Cl)C24Cl` (centres undefined) it was “inactive”.
In the case of `CC12CC1(C)C(=O)N(c1cc(Cl)cc(Cl)c1)C2=O` (centres undefined), the compound was called inactive.
As to `CC(C)(C)CC(C)(C)c1ccc(O)cc1`, the compound was classed as inactive.

A further experiment deals with human Thyroid hormone Receptor alpha (TRa), THRA (gene 7067) (UniProt P10827). As to the kind of experiment: ATG_hTRa_XSP1: Attagene TRANS-FACTORIAL Multi-Species (XSP1) HepG2 Assay for human Thyroid hormone Receptor alpha (TRa) (AID 2283805). The method in brief: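 HepG2 cells transiently transfected with GAL4-UAS reporter units expressing chimeric NR-Gal4 proteins, dosed 24 hours with 3 nM 6-alpha-fluorotestosterone present. Reporter mRNA measured by RT-PCR and capillary electrophoresis; gain of signal fitted versus DMSO.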
human Thyroid hormone Receptor alpha (TRa), THRA (gene 7067), sequence (P10827 whole entry, looked up, the tested form may be a part): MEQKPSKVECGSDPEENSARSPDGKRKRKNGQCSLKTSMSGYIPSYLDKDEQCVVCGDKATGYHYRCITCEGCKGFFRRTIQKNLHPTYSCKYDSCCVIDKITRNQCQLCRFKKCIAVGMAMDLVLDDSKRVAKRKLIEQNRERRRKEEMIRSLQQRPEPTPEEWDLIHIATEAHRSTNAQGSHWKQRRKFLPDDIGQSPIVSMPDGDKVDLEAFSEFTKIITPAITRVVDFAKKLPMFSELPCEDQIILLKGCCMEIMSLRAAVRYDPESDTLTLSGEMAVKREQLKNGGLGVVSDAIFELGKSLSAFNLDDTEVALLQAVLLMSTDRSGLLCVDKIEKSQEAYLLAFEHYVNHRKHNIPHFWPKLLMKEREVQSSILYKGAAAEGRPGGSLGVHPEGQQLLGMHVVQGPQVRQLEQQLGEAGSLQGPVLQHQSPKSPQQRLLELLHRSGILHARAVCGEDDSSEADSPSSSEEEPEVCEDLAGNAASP
Regarding `CC(C)(C)c1cc(O)ccc1O`, the call was inactive.
Still for that read-out and setting: for `C[C@]12CCC(=O)C[C@@H]1CC[C@@H]1[C@@H]2CC[C@]2(C)[C@@H](O)CC[C@@H]12` the value was “inactive”.
With `O=C1C2(Cl)C3(Cl)C4(Cl)C(Cl)(Cl)C5(Cl)C3(Cl)C1(Cl)C5(Cl)C24Cl` (centres undefined), the result was inactive.
Still for that read-out and setting: in the case of `CC12CC1(C)C(=O)N(c1cc(Cl)cc(Cl)c1)C2=O` (centres undefined) it was “inactive”.

The subject of another experiment is turtle Thyroid Hormone Receptor, alpha (TRa), gene 101949057. As to the kind of experiment: ATG_trTRa_XSP1: Attagene TRANS-FACTORIAL Multi-Species (XSP1) HepG2 Assay for turtle Thyroid Hormone Receptor, alpha (TRa) (AID 2283806). The method in brief: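 HepG2 cells transiently transfected with GAL4-UAS reporter units and chimeric receptor-Gal4 constructs, with 3 nM 6-alpha-fluorotestosterone present. Reporter mRNA was quantified 24 h after dosing by RT-PCR, 6-FAM labelling and capillary electrophoresis; gain of signal versus DMSO.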
For `C[C@]12CCC(=O)C[C@@H]1CC[C@@H]1[C@@H]2CC[C@]2(C)[C@@H](O)CC[C@@H]12`, the compound was classed as inactive.
With `O=C1C2(Cl)C3(Cl)C4(Cl)C(Cl)(Cl)C5(Cl)C3(Cl)C1(Cl)C5(Cl)C24Cl` (centres undefined), the call was inactive.
In the case of `CC12CC1(C)C(=O)N(c1cc(Cl)cc(Cl)c1)C2=O` (centres undefined), the outcome was inactive.
On the same count and under the same terms, in the case of `CC1(C)CCC(Cc2ccc(Cl)cc2)C1(O)Cn1cncn1` (centres undefined) it was “inactive”.
On the same count and under the same terms, for `CC(C)(C)CC(C)(C)c1ccc(O)cc1` the value was “inactive”.

The next experiment deals with zebrafish Thyroid Hormone Receptor alpha (TRa), thraa (gene 30670) (UniProt Q98867). As to the kind of experiment: ATG_zfTRa_XSP1: Attagene TRANS-FACTORIAL Multi-Species (XSP1) HepG2 Assay for zebrafish Thyroid Hormone Receptor alpha (TRa) (AID 2283807). An outline of the steps:
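HepG2 cells transiently transfected with GAL4-UAS reporter units including a zebrafish TRa–Gal4 chimera, dosed 24 h with 3 nM 6-alpha-fluorotestosterone present. Reporter mRNA quantified by RT-PCR and capillary electrophoresis; gain versus DMSO.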
Take `CC(C)(C)c1cc(O)ccc1O`: the outcome was inactive.
The same measure, in the same setting: in the case of `C[C@]12CCC(=O)C[C@@H]1CC[C@@H]1[C@@H]2CC[C@]2(C)[C@@H](O)CC[C@@H]12` it was “inactive”; in that of `O=C1C2(Cl)C3(Cl)C4(Cl)C(Cl)(Cl)C5(Cl)C3(Cl)C1(Cl)C5(Cl)C24Cl` (centres undefined), “inactive”.
On the same count and under the same terms, in the case of `CC12CC1(C)C(=O)N(c1cc(Cl)cc(Cl)c1)C2=O` (centres undefined) it was “inactive”; in that of `CC1(C)CCC(Cc2ccc(Cl)cc2)C1(O)Cn1cncn1` (centres undefined), “inactive”.
Regarding `CC(C)(C)CC(C)(C)c1ccc(O)cc1`, the outcome was inactive.

In general, AC50 refers to the midpoint of the concentration-response curve, whichever way the signal moves.
